SMILES strings stand for the structures. Activity calls are given as the source filed them. Entries that show only a call come without a potency. Calls follow the shape of the dose curve; as a rule, active = well fitted curve in the direction sought with a large enough effect; inconclusive = small, poorly fitted or top-dose-only effect, or effect the other way, or another doubt; inactive = no such curve, though single readings can be large or run the other way.

The assay is described as follows: qHTS of Nrf2 Activators: LOPAC Validation (AID 624149). The note with it: Nrf2/ARE reporter cell assay; series mostly up to 46.1 µM. Summed up:
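ARE reporter activation measured in AREc32 firefly luciferase cells after 24 hr compound exposure; Steady-Glo luminescence.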
(In qHTS, concentration-response curves come from the screen itself.)
Consider `CC(C)NCC(O)COc1ccc(CC(N)=O)cc1` (centres undefined), for which the Potency result was “inactive”.

As to `CC(C)NC[C@H](O)COc1cccc2ccccc12`, the Potency result was “inactive”.

`Cc1cc(Cn2cnc3c2C[C@@H](C(=O)O)N(C(=O)C(c2ccccc2)c2ccccc2)C3)ccc1N`: the Potency entry was “inactive”.

Take `N#Cc1cc([N+](=O)[O-])c2sc(C(N)=O)[n+]([O-])c2c1`: the Potency result was “inactive”.

Consider `N=C(N)c1ccccc1`, for which the Potency entry is “inactive”.

`Oc1ccc(/C=C/c2ccc(/C=C/c3ccc(O)cc3)c(Br)c2)cc1`: the Potency entry is “inactive”.

On to `CN(C)CCC(c1ccc(Br)cc1)c1ccccn1` (centres undefined), for which the Potency entry is “inactive”.

With `CCCCCCN(CCCCCC)C(=O)Cc1c(-c2ccc(F)cc2)[nH]c2ccccc12`, the Potency result was “inactive”.

For `O=C(O)/C=C/c1ccc(O)c(O)c1`, the Potency result is “inactive”.

Regarding `CN(C)CCCc1cc(C(=O)Nc2ccc(-c3ccncc3)cc2)ccc1O`, the Potency result was “inactive”.

As to `CCc1ccc2c(-c3cccc(Cl)c3)nc(=O)n(CC)c2n1`, the Potency entry was “inactive”.

As to `CNCCc1cnc(CCC(c2ccccc2)c2ccccc2)[nH]1`, the Potency entry is “inactive”.

`Cc1nc2n(c(=O)c1CCN1CCC(c3noc4cc(F)ccc34)CC1)CCCC2O` (centres undefined): the Potency entry is “inactive”.

For the compound `COc1ccc(CCn2nnnc2C2(c3ccc(C)cc3)CC2)cc1`, the Potency entry was “inactive”.

Consider `O=c1cc(-c2ccccc2F)[nH]c2cc3c(cc12)OCO3`, for which the Potency entry is “inactive”.

With `c1ccc(C(NCc2cccnc2)(c2ccccc2)c2ccccc2)cc1`, the Potency result is “inactive”.

As to `C=CCN1CCc2cc(O)c(O)cc2C(c2ccccc2)C1` (centres undefined), the Potency result was “inactive”.

Consider `Nc1ncnc2c1nc(Br)n2C1OC2COP(=O)(O)O[C@@H]2C1O` (some centres undefined), for which the Potency entry is “inactive”.

On to `Cn1cc(C(=O)OCC2CCN(CCNS(C)(=O)=O)CC2)c2ccccc21`, for which the Potency result is “inactive”.

The record behind these values is PubChem BioAssay (NCATS).
